# Screening data: PubChem, National Center for Advancing Translational Sciences (NCATS)
# Abeta rescue = compounds reversing amyloid beta toxicity in yeast; yeast expressing A-beta42, growth rescue, OD600, 48 h; response scale: 0% DMSO, 100% iron-clioquinol control; 410,000 compounds, 0.063% hits; Potency, µM (top dose mostly 46.1 µM), most hits filed as activators; further: nearly all actives have a fitted effect of over 55% in size
#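 Yeast A-beta toxicity model in growth medium with pinned compounds, 48 h at 30 C; growth read as absorbance at 600 nm. Normalized to FeCl3/clioquinol equimolar mix (positive) and DMSO (negative).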
# aSyn rescue = inhibitors of alpha-synuclein toxicity in yeast; Yeast expressing alpha-synuclein, growth rescue, BacTiter-Glo, 24 h; Potency, µM (series often up to 46.1 µM), for inactives: at the highest dose growth rescue (activation), usual class: activators; 370,000 compounds, 0.14% hits; AID 652106; further: % of control where 0% means no effect; nearly all actives have a fitted effect of over 65% in size
#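 Rescue of yeast growth: cells expressing toxic alpha-synuclein, induced in galactose at OD600 0.02, incubated with compound 24 h at 30 C. ATP luminescence quantified growth; inhibitors of toxicity appear as activators.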
# FUS suppressor = suppressors of FUS proteinopathy in yeast | S. cerevisiae FUS-expressing, growth rescue, OD600, 24 h | Potency, µM (top dose mostly 76.6 µM), actives largely listed as activators | 390,000 compounds, 0.24% hits;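 further: plate controls were DMSO vehicle for no effect and reference control for full effect; nearly all actives have a fitted effect of over 55% in size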
#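 Quantitative HTS measuring growth restoration of FUS-toxic yeast. Galactose-induced cells (OD 0.005) were exposed 24hr at 30C to compounds at several concentrations, then absorbance at 600 nm was recorded.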
# TDP43 rescue = rescues yeast growth from TDP-43 toxicity; 410,000 compounds, 1.8% hits; TDP-43 expressing yeast growth rescue, BacTiter-Glo, 24 h; Potency, µM (top dose mostly 46.1 µM), inactives show top-dose growth rescue (activation), most hits filed as activators; further: % of control where 0% means no effect; nearly all actives have a fitted effect of over 50% in size
#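 Galactose-induced TDP-43 yeast, OD600=0.02, compound pinned; 24 hr, 30 deg C; BacTiter-Glo luminescence for growth. Inhibitors of TDP-43 toxicity read as activators.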
# An asterisk follows results filed as active; i = inactive; u = inconclusive; x = not tested or not shown; [ ] = another dose, or the depositor's remark. Shown are actives, neighbours in structure and some others; about 2.1% of the full set was active somewhere. The call rests on the fitted dose curve; in most records, active means well fitted curve in the direction sought with a large enough effect; inconclusive means small, poorly fitted or top-dose-only effect, or another doubt; inactive means no such curve, though single readings can be large; an effect the other way counts as inactive or inconclusive. Potency means the concentration at half of the fitted maximal effect.
SMILES,Abeta rescue,aSyn rescue,FUS suppressor,TDP43 rescue
COc1ccc([C@H]2CC(=O)C=C(c3cccc(C(F)(F)F)c3)C2)cc1,i,-5%,i,u
CC(C)CCN1C(=O)COc2ccccc2C1c1nnnn1-c1ccc2c(c1)OCCO2 (configuration not stated),x,x,i,x
CCC(=O)Nc1cccc(-c2cn3ccsc3n2)c1,i,2%,i,12%
CSc1ccccc1NC(=O)CCn1c(=O)sc2ccccc21,i,4%,i,16µM*
C(=N\Nc1nc(Nc2ccccc2)nc(N2CCOCC2)n1)/c1c[nH]c2ccccc12,i,5%,28µM*,0%
COc1ccc(Nc2ncnc3scc(-c4ccc(OC)cc4)c23)cc1,i,1%,x,22µM*
CC(C)c1nn2c(=O)cc(COC(=O)c3cccc(NC(=O)CCc4ccccc4)c3)nc2s1,i,x,i,0%
CC(NC(=O)c1ccco1)c1cccc2ccccc12 (configuration not stated),i,-1%,i,20µM*
Cc1ccc(-c2c3c(nc4sc(C(N)=O)c(N)c24)CCCC3)o1,i,20%,x,2%
COP(=O)(O)C(C)NC(=O)OCc1ccccc1 (configuration not stated),x,x,i,x
O=C(O)Cn1cc(C(=O)c2cccs2)c2ccccc21,i,7%,i,-16%
Cn1nc(C(=O)N2CCN(c3ccccc3F)CC2)c2c1-c1ccccc1SC2,i,x,i,18µM*
COc1cccc(CN(C)C(=S)Nc2cccc(C)c2)c1,i,-6%,i,11µM*
CCCCNC(=S)N(C)/N=C/c1ccc(F)cc1,i,-15%,x,11µM*
COC(=O)[C@]12C[C@H](CC(=O)NCc3ccc(OC)c(OC)c3)C(=O)N(Cc3ccc(Cl)cc3Cl)C1=C[C@H](C(C)C)O[C@@H]2C1CC1,x,x,28µM*,x
Cn1nc(C(=O)N2CCN(c3ccc(F)cc3)CC2)c2c1-c1ccccc1SC2,i,x,i,-12%
CCc1ccc2oc(=O)cc(CN3CCN(c4ccc(F)cc4)CC3)c2c1,i,5%,i,19%
Cc1cccc(NS(=O)(=O)c2c(C)nc3scc(C)n3c2=O)c1,i,u,i,16µM*
CCC(=O)c1ccc(OCc2ccccc2)c(OC)c1,i,10%,i,11µM*
COc1ccc(NC(C)(C)c2nnnn2-c2c(C)cccc2C)cc1,i,11%,i,13µM*
Cc1cccc(N2CCN(c3nc4ccc(C)cc4n4cnnc34)CC2C)c1 (configuration not stated),i,x,i,35µM*
O=c1c2sccc2nc(SCc2ccc([N+](=O)[O-])cc2)n1Cc1ccccn1,i,3%,x,22µM*
CCOC(=O)[C@]12CCCC=C1N(CCCOC)C(=O)[C@@H]2CC(=O)NCC1CCCCC1,x,x,i,x
Cc1ccc(CN2CCCCC(NC(=O)Cc3cccs3)C2=O)cc1 (configuration not stated),x,x,i,x
CCCn1ccc2c(OCC(=O)Nc3ccc(F)cc3F)cccc2c1=O,i,x,i,22µM*
SMILES,Abeta rescue,aSyn rescue,FUS suppressor,TDP43 rescue
CCCNS(=O)(=O)c1cc(-c2nnc3c4ccccc4c(C)nn23)ccc1OC,i,x,i,13%
Cc1ccc(C(=O)c2ccc(O)cc2)cc1C,i,0%,i,18µM*
O=C(N1CCOCC1)N1CC[C@H]2[C@H](CCCN2Cc2ccccc2)C1,x,x,i,x
COc1ccc(S(=O)(=O)N2CCOC23CCN(C(=O)c2c(F)cccc2Cl)CC3)cc1,u,3%,i,18µM*
CC1CC(C)CN(C(=O)c2ccc(-c3ccc([N+](=O)[O-])cc3)o2)C1 (configuration not stated),i,-15%,i,14µM*
S=c1[nH]nc(Cc2c[nH]c3ccccc23)o1,i,-19%,i,-3%
N#Cc1c(-c2ccc(Br)cc2)nc2n(c1=O)CCCS2,i,0%,i,u
O=[N+]([O-])c1cccc2[nH]c(CNc3nc(N4CCOCC4)nc4c3ncn4-c3ccsc3)nc12,x,x,i,x
O=C1CSC2(C(=O)N(Cc3cccc(F)c3)c3ccccc32)N1c1cccc(C(F)(F)F)c1 (configuration not stated),i,u,i,22µM*
Cc1ccccc1OCC(=O)Nc1ccc2[nH]ncc2c1,i,9%,i,13µM*
CN(C(=O)COC(=O)c1ccccc1Nc1ccccc1)c1c(N)n(Cc2ccccc2)c(=O)[nH]c1=O,i,-5%,35µM*,-22%
CCOc1cc(/C=C/c2ccc3cccc([N+](=O)[O-])c3n2)ccc1O,i,2%,x,16µM*
CN1OC[C@@H]2CN(C(=O)Cc3ccccc3)[C@H](c3ccccc3Br)C[C@@H]21,i,1%,i,0%
Clc1cccc(-n2cc(-c3ccccc3)c3c(NC4CCCC4)ncnc32)c1,i,x,i,0%
O=C(NCc1ccc(Cl)c(Cl)c1)c1cc(C2CCCCN2C(=O)CCc2ccccc2)on1 (configuration not stated),i,u,u,8%
COC(=O)[C@]12C[C@H](CC(=O)N3CCN(C(=O)C4CC4)CC3)C(=O)N(Cc3ccco3)C1=C[C@H](C1CCCC1)O[C@@H]2C,x,x,i,x
O=C(Nc1ccccc1)c1ccc(-c2ccc(Br)cc2)o1,i,-21%,i,13µM*
CCOC(=O)C1=C(N)N2C(=O)C(C)SC2=C(C(=O)OC)C1c1cccc(OC)c1 (configuration not stated),i,1%,i,20µM*
CN(C(=O)COc1ccc(Cl)cc1Br)C1CCCCC1,i,0%,i,18µM*
O=C(/C=C/c1cccc(F)c1)N1CCc2ccccc21,i,1%,i,14%
CCn1c(C)cc(C(=O)CSc2nnnn2C2CCCC2)c1C,i,1%,x,20µM*
O=S(=O)(Nc1ncnc2sc3c(c12)CCC3)c1ccc2ccccc2c1,i,-37%,u,-10%
O=C(Nc1ccc(F)c(F)c1)c1ccccc1-c1ccccc1,7.1µM*,1%,x,u
COCCCNC(=S)N1CCN(c2nc(-c3ccccc3)cs2)CC1,u,-5%,i,35µM*
COc1ccccc1NC(=O)N(CCN1CCCC1)Cc1cc2cc(C)ccc2[nH]c1=O,i,1%,i,-19%
Nc1[nH]c(C(=O)c2ccccc2)c(-c2ccc3ccccc3c2)c1C(=O)NCCc1ccc(Cl)cc1,x,x,i,x
CC(=O)NC(Cc1ccc2c(c1)OCO2)C(=O)N1CCCC1 (configuration not stated),x,x,i,x
Cc1ccc(OCC(=O)Nc2ccc(S(=O)(=O)N3CCCCC3)cc2)c([N+](=O)[O-])n1,i,1%,i,-18%[0.397 µM]
COC(=O)c1ccc(NC(=O)COc2ccccc2C(=O)Nc2ccccc2)cc1,x,-4%,x,x
COc1cccc(C(=O)OCC(=O)Nc2ccccc2N2CCOCC2)c1,i,0%,i,u
